Rows were chosen to be rich in hits. Some 13% of all compounds tested hit in one or more screens of this group.
Pf growth 96h: Primary qHTS for delayed death inhibitors of the malarial parasite plastid, 96 hour incubation; P. falciparum luciferase reporter growth, 96 h; AID 504834, 2011; Potency, µM (titrated, usually from 28.7 µM), without a hit: at the top dose activity change, negative = inhibition, usual class: inhibitors; 320,000 compounds, 6.9% hits; also: potency is read from the fitted curve at half-maximal effect
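P. falciparum expressing integrated firefly luciferase, in erythrocytes at 2% hematocrit, 0.05% parasitemia, incubated with compounds 96 h at 37 C, 5% CO2. Growth inhibition read as loss of luminescence; two-generation exposure targets delayed-death apicoplast inhibitors.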
Pf growth 48h: Primary qHTS for delayed death inhibitors of the malarial parasite plastid, 48 hour incubation; P. falciparum luciferase growth in erythrocytes, 48 h; Potency, µM (titrated, usually from 28.7 µM), for inactives: at the top dose activity change, negative = inhibition, hits mostly inhibitors; 310,000 compounds, 5.9% hits; AID 504832, 2011; also: potency is read from the fitted curve at half-maximal effect
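Luminescence readout; reporter = integrated firefly luciferase in P. falciparum. RBC culture at 2% hematocrit, 0.1% parasitemia final, 37 C/5% CO2; decreased signal taken as growth inhibition.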
HCMV antiviral: qHTS Assay for inhibitors of the human cytomegalovirus (HCMV) | HFF cells, HCMV-luciferase reporter, 72 h; stronger effect = lower value | activity change, negative = inhibition, % at 57.5 µM | 410,000 compounds, 4.5% hits | AID 1259415, 2018; in the data active = activity change below about -60%; inconclusive = no clear call, values can overlap the other calls; inactive = above about -39%
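Cell-based, HFFs, 1000 cells/well, 16 h 37C; cpds in DMSO + HCMV-luc, MOI 1 PFU/cell; 72 h 37C; OneGlo luminescence after 5 min RT; norm. to buffer vs Salinomycin 10uM.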
HCV inh: qHTS Assay for Inhibitors of Hepatitis C Virus (HCV); Huh7.5.1 HCVcc-Cre infection, luciferase reporter, 44 h; Potency, µM (series often up to 41.8 µM), inactives show at the highest dose activity change, negative = inhibition, most hits filed as inhibitors; 340,000 compounds, 3.4% hits; AID 651820, 2012; also: potency is read from the fitted curve at half-maximal effect
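Infectious HCV cell culture screen: compound-treated cells (1,000/well, pre-plated 4 h) are infected with HCVcc-Cre at roughly 0.5 moi and grown 44 h. Infection is quantified by luciferase signal after 15 min substrate incubation at room temperature.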
Starred values were filed as active, the others as inactive; ? = inconclusive; nt = not tested or not shown; ! = not active in a repeat; [ ] = another dose, or the depositor's remark. Unless noted, calls follow the shape of the dose curve; as a rule, active = well fitted inhibition curve with a large enough effect; inconclusive = small, poorly fitted or top-dose-only effect, or another doubt; inactive = no such curve, though single readings can be large or run the other way. % is scaled to controls: 0 for no effect and ±100 for the full control effect.

SMILES	Pf growth 96h	Pf growth 48h	HCMV antiviral	HCV inh
COc1ccc(C(=O)Nc2nccs2)cc1OC	nt	98%	121	?
O=C(c1cc(C2CC2)nn1-c1ccccc1)N1CCN(S(=O)(=O)c2cccc(F)c2)CC1	?	8.3µM*	0	?
Brc1ccc(-c2cn3ccccc3n2)s1	269%	nt	-11	8.9µM*
CCOC(=O)/C(C#N)=C\c1cn(C)c2ccccc12	35%	0%	25	5%
O=C(O)CCC(=O)Nc1ccc(C(=O)OC2CCCCC2)cc1	10%	nt	-3	7%
CCOC(=O)c1ccc(NC(=O)CSc2nccn2Cc2ccc(OC)cc2)cc1	nt	nt	-36	nt
CC(C)(C)NC(=O)CSc1nc2ccc(NC(=O)CSc3nnnn3Cc3ccccc3)cc2s1	4.7µM*	nt	-77*	2µM*
CC1NC(C)(C)Cc2c1ccc1ccccc21 (stereo unspecified)	-20%	-1%	3	-12%
CCCc1noc2c1/C(=N\O)CC(CC(C)SCC)C2 (stereo unspecified)	0%	?	-27	?
COc1ccc(OC)c(S(=O)(=O)NCC(c2ccc(N(C)C)cc2)N2CCOCC2)c1 (stereo unspecified)	nt	nt	2	nt
O=C(/C=C/c1c[nH]c2ccccc12)c1ccccc1	331%	370%	116	?
CCc1ccc(-n2nc(CO)c(C(=O)NCc3ccccc3OC)n2)cc1	nt	nt	42	nt
Cc1ccc2c(c1)S/C(=C/c1ccc[n+](C)c1)N2CCO	6%	?	-77*	?
Cc1nc2c(cnn2-c2ccccc2Cl)c(=O)n1-c1ccc(C(C)C)cc1	2.6µM*	nt	-60*!	?
O=C(Nc1nc(-c2ccccc2)cs1)Nc1ccc(F)cc1F	-14%	21%	-75*	?
O=C(Nc1nc2c(s1)CCc1ccccc1-2)c1ccco1	?	?	112	32µM*
CCOC(=O)N1CCN(C(=O)c2cc3c(-c4cccc(OC)c4)nn(C)c3s2)CC1	-13%	-27%	9	8.9µM*
Cc1ccc(F)cc1NC(=O)Cn1c(=O)nc(-c2ccccc2F)c2cc(Cl)ccc21	nt	nt	-3	nt
Cc1c2cnn(CC(=O)NC(C)C)c(=O)c2c(C)n1Cc1ccccc1Cl	nt	nt	27	nt
Cc1nc2ccc(Br)cn2c1C(=O)N/N=C\c1ccccc1Cl	3.3µM*	70%	-19	-7%
O=C(CNc1cccc(S(=O)(=O)N2CCCC2)c1)Nc1ccc(F)c(F)c1	1.3µM*	1.5µM*	-16	?
Cc1cc(NC(=O)c2ccc(COc3ccc(Cl)c(C)c3)o2)no1	9.3µM*	-9%	96	1%
Cc1ccc(-c2cc(C(=O)Nc3nccs3)c3ccccc3n2)o1	9.3µM*	?	83	?
CC1CCCCC12NC(=O)N(CC(=O)OCc1ccccc1Cl)C2=O (stereo unspecified)	20%	4%	-7	-8%
CCOc1ccc(NC(=O)CN(C)C(=O)c2ccccc2Cc2ccccc2)cc1OCC	?	12µM*	15	-23%
SMILES	Pf growth 96h	Pf growth 48h	HCMV antiviral	HCV inh
CC1CN(S(=O)(=O)c2ccc(C(=O)Nc3nnc(-c4ccco4)o3)cc2)CC(C)O1 (stereo unspecified)	?	?	-2	11%
CCN1CCN(c2nc(-c3cccnc3)nc3ccccc23)CC1	nt	?	-1	?
CCc1ccc(S(=O)(=O)c2cn(CC(=O)Nc3ccc(C)cc3)c3ccccc3c2=O)cc1	nt	nt	13	nt
Cc1cc(=O)n(CC(=O)NC(C)c2ccccc2)c2c1c(C)nn2-c1cccc(F)c1 (stereo unspecified)	nt	nt	4	nt
CC(=O)c1cnn(-c2nc3c(C)cccc3s2)c1C	14%	nt	-99*	4%
CC(Oc1ccc(F)cc1)C(=O)Nc1cc(Cl)ccc1-n1cncn1 (stereo unspecified)	2.6µM*	2.3µM*	-20	?
CCc1nc2ccccc2c(NC(=O)CN2CC(C)CC(C)C2)c1C (stereo unspecified)	9.3µM*	-21%	-38	-12%
CCN1CCN(/C=N/c2nc3c(s2)CCCC3)CC1	-11%	nt	-69*	?
COc1cc(NC(=O)c2c(F)c(F)c(F)c(F)c2F)c(OC)cc1Cl	nt	4%	2	11µM*
NC(=O)C1CCN(S(=O)(=O)c2ccc(N3CCCCS3(=O)=O)cc2)CC1	nt	nt	57	nt
COc1cc(C(=S)N2CCCC2)ccc1OS(=O)(=O)c1ccc(NC(C)=O)cc1	126%	2.1µM*	-36	10µM*
CN(CC(=O)Nc1cccc(S(=O)(=O)N2CCCC2)c1)CC(=O)Nc1ccc(Cl)c(C(F)(F)F)c1	?	15µM*	-64*	18µM*
COc1cc(Cl)c(C)cc1NC(=O)c1nn(-c2ccc(C)cc2)c(=O)n(C)c1=O	nt	nt	5	nt
O=C(N/N=C/c1cn(-c2ccccc2)nc1-c1cccnc1)c1ccccc1	?	?	-29	?
COc1ccc(OC)c(NC(=S)N2CCC(C(O)(c3ccccc3)c3ccccc3)CC2)c1	?	9.3µM*	-9	-18%
Cc1cc(S(=O)(=O)Nc2cc3c(cc2Cl)n(C)c(=O)c(=O)n3C)ccc1F	nt	nt	-4	nt
O=[N+]([O-])c1ccc(CSc2nc3ncc(Br)cc3[nH]2)cc1	0%	?	-62*	-2%
C/C(=N\NC(=O)c1cc(-c2cccc(OC(C)C)c2)nc2ccccc12)c1cccnc1	13µM*	?	14	-10%
O=C(Cn1ncc2c(=O)oc3ccccc3c21)NCc1ccc(Cl)cc1	nt	nt	4	nt
COc1ccccc1/C=C/C(=O)N1CCOCC1	11%	nt	-72*	4%
CCOc1ccc(NC(=O)CN2C(C(=O)OC)=C(c3ccccc3)c3cc(Cl)ccc3S2(=O)=O)cc1	nt	nt	-9	nt
Cc1ccc2c(c1)N(C(=O)CCC(=O)NCCCN1CCOCC1)CC(C)O2 (stereo unspecified)	-4%	5%	-65*	11%
Cc1cc(C(=O)OCC(=O)N2CC(=O)Nc3ccccc32)c(C)n1-c1ccc(F)cc1	2.6µM*	4.7µM*	-30	?
O=C(Cc1ccc(NC(=O)N2CCCCc3ccccc32)cc1)NCc1ccccc1	nt	nt	20	nt
COc1cccc(-n2c(=O)c3c(C)c(C)sc3n(CC(=O)NCCc3ccc(OC)c(OC)c3)c2=O)c1	nt	nt	0	nt
Cc1cc(C)c2c(CC(=O)Nc3ccc(S(=O)(=O)Nc4ncccn4)cc3)coc2c1	nt	nt	11	nt
CCC1CCCCN1C(=O)Cn1c(=O)oc2cc(S(=O)(=O)N3CCCCC3)ccc21 (stereo unspecified)	nt	nt	-12	nt
CS(=O)(=O)c1nc(S(=O)(=O)c2ccc(Cl)cc2)c(N2CCCCCC2)s1	13µM*	?	?	-2%
